In PubChem BioAssay (NCI) one finds growth data, which are given here for eight molecules.

Structures are written as SMILES. Compounds without any hit were thinned out: in the full panel of roughly 83,000, 20% have a hit.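 For each line, cells grew in 96-well plates with the test compound present at a single concentration for 48 hours.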 Values without a mark were called inactive. The source made the active and inactive calls. The calls were made as follows: active = growth percent below 10; inactive = the rest.

Among the test systems are DU-145 prostate; K-562 leukemia; MALME-3M melanoma; MDA-MB-231 breast; RXF 393 renal; SF-268 CNS; SF-295 CNS; SF-539 CNS; UACC-257 melanoma; M14 melanoma; HCT-15 colon; HT29 colon; SNB-75 CNS; SNB-19 CNS; U251 CNS; PC-3 prostate; SK-MEL-5 melanoma; UACC-62 melanoma; SK-MEL-28 melanoma; LOX IMVI melanoma.
What all share (assay): NCI-60 one-dose screen, 48 h (100 = growth as untreated, 0 = no growth, -100 = all killed)
Common to all, as to conditions: 10 µM unless noted

Take `COc1ccc(Nc2nnc(-c3ccc(OC)c(OC)c3)o2)cc1`: the growth is 90.9% with DU-145 prostate; 80.2% with K-562 leukemia; 106% with MALME-3M melanoma; 55.7% in the test with MDA-MB-231 breast; 102% in the test with RXF 393 renal; 80.8% in the test with SF-268 CNS. For the same molecule, the growth in the test on SF-295 CNS is 101%; in the test with SF-539 CNS, 92.1%; with UACC-257 melanoma it was 102%; with M14 melanoma, 100%; in the test on HCT-15 colon, 80.3%; in the test with HT29 colon it was 90.9%. Further, the growth was 97.5% in the test with SNB-75 CNS; 97.5% in the test with SNB-19 CNS; 93% in the test on U251 CNS; 70.7% in the test on PC-3 prostate; 89% with SK-MEL-5 melanoma; 90.2% in the test with UACC-62 melanoma. Further, the growth in the test with SK-MEL-28 melanoma was 106%.
With `COC(=O)c1cc(N=C2NC(=O)/C(=C/C=C/c3ccccc3)S2)ccc1O`, the growth in the test with DU-145 prostate is 16.8%; in the test with K-562 leukemia, 14.4%; in the test with MALME-3M melanoma it was 65.3%; with MDA-MB-231 breast, 54.7%; in the test on RXF 393 renal, -12.8% (active); in the test on SF-268 CNS, 61.7%. The growth in the test with SF-295 CNS is 20.3%; in the test on SF-539 CNS it was 12.4%; in the test with UACC-257 melanoma, 70.9%; in the test on M14 melanoma it was 11.3%; in the test with HCT-15 colon it was 25.8%; with HT29 colon, 10.7%. Moreover, the growth in the test with SNB-75 CNS is 12.9%; in the test on SNB-19 CNS it was 30.4%; in the test on U251 CNS, 22.6%; with PC-3 prostate it was 30%; in the test on SK-MEL-5 melanoma, 30.1%; with LOX IMVI melanoma it was 40.1%. For the same molecule, the growth in the test on SK-MEL-28 melanoma was 65.4%.
With `CC1CCN(S(=O)(=O)c2ccc(S(=O)(=O)N3CCCC(c4nc5c(nnn5Cc5cccc(Cl)c5)c(=O)[nH]4)C3)cc2)CC1` (stereo not given), the growth in the test with DU-145 prostate is 59.8%; in the test on K-562 leukemia it was 20.1%; in the test on MALME-3M melanoma, 46.7%; in the test with MDA-MB-231 breast it was 73%; in the test on RXF 393 renal, 15.8%; in the test with SF-268 CNS it was 51.9%. For the same molecule, the growth was 63.6% in the test on SF-295 CNS; 49.7% with SF-539 CNS; 54.2% in the test with UACC-257 melanoma; 16.9% in the test on M14 melanoma; 36.1% with HCT-15 colon; 17.1% in the test on HT29 colon. Also, the growth in the test with SNB-75 CNS was 21.6%; with SNB-19 CNS, 67.6%; with U251 CNS, 45.1%; in the test with PC-3 prostate it was 47%; with SK-MEL-5 melanoma it was 24.1%; in the test with UACC-62 melanoma, 40.2%. Further, the growth in the test on SK-MEL-28 melanoma is 62%.
For the molecule `Clc1cccc(Nc2ncnc3ccc(-c4cnc5[nH]ccc5c4)cc23)c1`, the growth in the test with DU-145 prostate was 54%; in the test with K-562 leukemia it was 62.1%; in the test with MALME-3M melanoma, 82.9%; in the test on MDA-MB-231 breast it was 75%; with RXF 393 renal, 73.7%; in the test with SF-268 CNS, 66.2%. The growth is 86.8% in the test with SF-295 CNS; 84% in the test with SF-539 CNS; 75% in the test on UACC-257 melanoma; 88.7% with M14 melanoma; 69.4% in the test with HCT-15 colon; 54.1% with HT29 colon. For the same molecule, the growth was 84.7% in the test with SNB-75 CNS; 82.3% in the test with SNB-19 CNS; 72.9% in the test with U251 CNS; 70.5% in the test on PC-3 prostate; 75.4% with SK-MEL-5 melanoma; 90.2% in the test on UACC-62 melanoma. In the test with SK-MEL-28 melanoma, the growth was 96%.
For `CCC(=C(c1ccc(OCCN2CCCCC2)cc1)c1ccc(OCCN2CCCCC2)cc1)c1ccc(Cl)cc1`, the growth in the test on DU-145 prostate was -89.8% (active); in the test on K-562 leukemia it was -37% (active); in the test with MALME-3M melanoma it was -83.4% (active); in the test on MDA-MB-231 breast, -90.1% (active); with RXF 393 renal, -81.4% (active); in the test on SF-268 CNS it was -72.1% (active). The growth with SF-295 CNS was -89.7% (active); with SF-539 CNS, -97.3% (active); in the test with UACC-257 melanoma it was -76.9% (active); in the test on M14 melanoma, -83.1% (active); in the test with HCT-15 colon, -84.9% (active); in the test with HT29 colon it was -74.6% (active). In addition, the growth with SNB-75 CNS is -96.4% (active); with SNB-19 CNS, -94.5% (active); with U251 CNS it was -82.2% (active); in the test with PC-3 prostate, -81.2% (active); in the test on SK-MEL-5 melanoma, -96.8% (active); with LOX IMVI melanoma, -84.8% (active). Further, in the test with SK-MEL-28 melanoma, the growth was -97% (active).
For `CCC1=C[C@@H]2C[C@]3(C(=O)OC)c4[nH]c5ccccc5c4CC[N@+](CC(=O)Nc4cc5c(cc4OC)N(C)[C@H]4[C@@](O)(C(=O)OC)[C@H](OC(C)=O)[C@]6(CC)C=CCN7CC[C@]54[C@@H]76)(C2)[C@H]13`, the growth was 117% with DU-145 prostate; 106% in the test with K-562 leukemia; 102% in the test on MALME-3M melanoma; 98.2% in the test with MDA-MB-231 breast; 114% in the test with RXF 393 renal; 105% in the test on SF-268 CNS. Further, the growth was 107% in the test on SF-295 CNS; 106% in the test with SF-539 CNS; 101% with UACC-257 melanoma; 97.7% in the test with M14 melanoma; 108% in the test with HCT-15 colon; 109% in the test with HT29 colon. Moreover, the growth in the test on SNB-75 CNS is 98.8%; in the test with SNB-19 CNS, 110%; in the test with U251 CNS, 97.3%; in the test with PC-3 prostate, 93.2%; in the test on SK-MEL-5 melanoma it was 101%; with LOX IMVI melanoma it was 99.1%. In the test with SK-MEL-28 melanoma, the growth is 109%.
Turning to `Cc1cc(N2CCN(CCNc3ccnc4cc(Cl)ccc34)CC2)nc(N2CCOCC2)n1`, the growth in the test on DU-145 prostate was 74.8%; with K-562 leukemia it was 14.6%; in the test on MALME-3M melanoma it was 60.1%; with MDA-MB-231 breast, 34.3%; with RXF 393 renal it was 42.9%; in the test on SF-268 CNS, 70.4%. Also, the growth in the test on SF-295 CNS is 75.5%; in the test on SF-539 CNS, 29.6%; with UACC-257 melanoma it was 54%; in the test on M14 melanoma it was 48%; in the test on HCT-15 colon, 27.4%; in the test with HT29 colon, 20.7%. The growth with SNB-75 CNS was 88.3%; in the test on SNB-19 CNS it was 89.9%; in the test with U251 CNS, 64.5%; in the test with SK-MEL-5 melanoma it was 25.4%; in the test with UACC-62 melanoma, 60.2%; in the test on SK-MEL-28 melanoma, 77.5%.
In the case of `Nc1cnc(C(=O)NNc2nc3cc(F)ccc3n3cccc23)cn1`, the growth was 37.8% with DU-145 prostate; 23.7% in the test with K-562 leukemia; 59.9% with MALME-3M melanoma; 35.9% in the test with MDA-MB-231 breast; 70.6% with RXF 393 renal; 36% in the test on SF-268 CNS. The growth was 12.7% in the test on SF-295 CNS; 33.9% in the test with SF-539 CNS; 50.9% in the test with UACC-257 melanoma; 23.3% with M14 melanoma; 24.8% with HCT-15 colon; 35% with HT29 colon. Moreover, the growth with SNB-75 CNS is 87.2%; in the test with SNB-19 CNS, 36.1%; in the test with U251 CNS, 36.7%; in the test with SK-MEL-5 melanoma, 34.5%; in the test with UACC-62 melanoma it was 22.7%; with SK-MEL-28 melanoma, 40%.
